# Test results published in PubChem BioAssay AID743445 (Broad Institute, 2014).
# The campaign covered roughly 310,000 compounds. About 1,700 (0.55%) were called active. Cut-off read from the data, not from the text of the source: active = inhibition above about 50%; inactive = the rest. What follows is part of a selection rich in actives, with near analogues and random picks from the rest.
# Target: Histone-lysine N-methyltransferase NSD2 (Homo sapiens) (UniProt O96028)
# Assay: NSD2 histone methyltransferase inhibitors, primary screen, biochemical, AlphaScreen, single concentration, set 2 (AID 743445)
# Conditions: NSD2 peptide methylation, 120 min, at 12.5 µM, stronger effect = higher value
# Chain of Histone-lysine N-methyltransferase NSD2 (Homo sapiens) (O96028 whole entry, looked up): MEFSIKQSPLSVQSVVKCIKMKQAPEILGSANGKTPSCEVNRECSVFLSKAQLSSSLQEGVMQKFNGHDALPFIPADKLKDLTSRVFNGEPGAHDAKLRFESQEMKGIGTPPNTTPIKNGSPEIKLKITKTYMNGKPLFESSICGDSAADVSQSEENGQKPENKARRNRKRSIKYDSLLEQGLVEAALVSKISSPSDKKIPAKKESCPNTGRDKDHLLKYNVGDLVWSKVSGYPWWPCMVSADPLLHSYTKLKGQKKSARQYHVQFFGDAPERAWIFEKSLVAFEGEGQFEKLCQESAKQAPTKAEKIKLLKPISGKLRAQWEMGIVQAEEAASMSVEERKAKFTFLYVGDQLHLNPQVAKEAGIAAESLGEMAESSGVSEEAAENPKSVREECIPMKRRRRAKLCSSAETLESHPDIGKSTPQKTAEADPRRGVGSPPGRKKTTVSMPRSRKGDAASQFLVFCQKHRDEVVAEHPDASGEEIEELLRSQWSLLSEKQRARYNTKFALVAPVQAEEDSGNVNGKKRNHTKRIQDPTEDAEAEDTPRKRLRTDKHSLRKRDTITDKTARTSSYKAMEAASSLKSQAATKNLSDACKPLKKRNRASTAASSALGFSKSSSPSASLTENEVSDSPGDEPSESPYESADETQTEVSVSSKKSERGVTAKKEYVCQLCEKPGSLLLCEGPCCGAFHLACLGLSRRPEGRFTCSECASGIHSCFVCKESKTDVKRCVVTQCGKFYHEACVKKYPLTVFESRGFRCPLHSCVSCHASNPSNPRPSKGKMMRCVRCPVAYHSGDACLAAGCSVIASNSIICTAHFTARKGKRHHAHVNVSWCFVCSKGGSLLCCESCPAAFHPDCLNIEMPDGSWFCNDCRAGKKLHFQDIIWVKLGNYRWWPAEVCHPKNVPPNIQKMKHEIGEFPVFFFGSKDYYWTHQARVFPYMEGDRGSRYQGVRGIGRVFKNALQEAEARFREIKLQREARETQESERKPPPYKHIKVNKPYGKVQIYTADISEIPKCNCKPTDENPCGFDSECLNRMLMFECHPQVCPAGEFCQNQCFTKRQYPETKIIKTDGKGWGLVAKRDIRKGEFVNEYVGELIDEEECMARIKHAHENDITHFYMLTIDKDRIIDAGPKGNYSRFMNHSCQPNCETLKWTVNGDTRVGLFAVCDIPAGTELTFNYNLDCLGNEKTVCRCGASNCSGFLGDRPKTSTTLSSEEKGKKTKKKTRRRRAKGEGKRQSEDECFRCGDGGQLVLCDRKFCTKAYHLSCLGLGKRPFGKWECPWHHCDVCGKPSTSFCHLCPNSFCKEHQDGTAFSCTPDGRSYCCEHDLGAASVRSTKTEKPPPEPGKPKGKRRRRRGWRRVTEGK
row,Structure (SMILES),inhibition
1,CO[C@H]([C@H](C)/C=C/N(C)C=O)[C@@H](C)C(=O)CC[C@H](C)[C@H](O)[C@H](C)[C@H]1OC(=O)/C=C/C(C)=C/[C@H](O)[C@H](OC)C[C@@H]2C=CC[C@@H](C[C@H](OC)[C@@]3(CO3)[C@@H](OC)C[C@@H](OC)[C@@H]1C)O2,-2.92% (inactive)
2,O=C1NC(=O)C(CCOc2ccccc2)(CCc2ccccc2)C(=O)N1,1.16% (inactive)
3,COc1cccc(N2C(=O)NC(=O)/C(=C\c3ccc([N+](=O)[O-])s3)C2=O)c1,59% (active)
4,CCC(C)(O)C(=O)OC1C(=O)OC2CC3C(C)=CC(=O)C(O)C3(C)C3C4(O)OCC23C1C(C)C4O (stereo not given),-0.572% (inactive)
5,c1cc2c(c(NC3=NCCCS3)c1)CCCC2,8.89% (inactive)
6,O=P(OC1=CCCCC1)(c1ccccc1)c1ccccc1,1.12% (inactive)
7,COc1ccc(C2C=C(C)Oc3c2c(=O)oc2ccccc32)cc1OC (stereo not given),1.06% (inactive)
8,O=C1NC(=O)N(c2ccc(F)cc2)C(=O)/C1=C/c1ccc2c(c1)CCCN2Cc1ccccc1,16.6% (inactive)
9,Cc1cc(N2C(=O)C3CCCN3C2c2ccc(Cl)c(Cl)c2)no1 (stereo not given),84.4% (active)
10,CC(=O)C1(O)CCC2C3CCC4=C(Cl)C(=O)CCC4(C)C3CCC21C (stereo not given),-5.24% (inactive)
11,C[C@]12CCCCC1=CC(=O)C1C2CC[C@@]2(C)C1C[C@@H](F)[C@@H]2O (stereo not given in full),-1.58% (inactive)
12,CC(=CCOc1ccc2ccc(=O)oc2c1)C1=CC(=O)C(C)(C)O1,0.448% (inactive)
13,Cc1c(C(=O)O)cccc1-n1c(C)cc(/C=C2\C(=O)NC(=O)N(c3ccc4c(c3)OCO4)C2=O)c1C,65.9% (active)
14,O=c1c2ccccc2[nH]c(=S)n1-c1cccc(Cl)c1,-7.59% (inactive)
15,O=C1NC(=O)C(Cc2ccccc2)C(=O)N1,-1.35% (inactive)
16,COc1cccc(N2C(=O)NC(=O)/C(=C\c3cn(C)c4ccccc34)C2=O)c1,1.25% (inactive)
17,COc1ccc(CN2C(=O)NC(=O)/C(=C\c3ccc(OC)c(OC)c3OC)C2=O)cc1,1.88% (inactive)
18,O=c1c2ccccc2nc(CBr)n1-c1ccc(Cl)cc1,-1.22% (inactive)
19,CC(=O)OC1C2(CC3N4C(=O)C5(CO)SSC4(CC31O)C(=O)N5C)OC(C)C(C)(C)C2=O (stereo not given),133% (active)
20,Cc1cc(/C=C2/C(=O)NC(=O)N(Cc3ccco3)C2=O)c(C)n1-c1ccc(C(=O)O)cc1,36.8% (inactive)
21,CC12CCC(O)CC1CCC1C2CCC2(C)C(C(=O)CC(O)C(F)(F)F)CCC12 (stereo not given),-0.54% (inactive)
22,Cc1ccccc1N1C(=O)NC(=O)/C(=C\c2cc(C)n(C)c2C)C1=O,5.19% (inactive)
23,O=C(c1ccccc1)C(O)(CN1CCCCC1)c1ccccc1 (stereo not given),1.13% (inactive)
24,O=C1NC(=O)N(c2ccccc2)C(=O)/C1=C/c1ccc([N+](=O)[O-])s1,73.4% (active)
25,CCN1C(=O)NC(=O)C2(CCCC2)C1=O,27.8% (inactive)
